sPLA2-III inh = human group III sPLA2 inhibitors, primary screen, biochemical, QFRET, BODIPY PC-A2 liposome substrate; hit rate 0.56% among 370,000; QFRET BODIPY PC-A2 liposome hydrolysis, fluorescence; Group 3 secretory phospholipase A2 (Homo sapiens), Q9NZ20; inhibition, % at 12.2 µM;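 active = inhibition above mean plus 3 SD of compounds lying within the high and low control bounds, cut at about 19% in these data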;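 note: 0% = median of test compound wells and 100% = no enzyme DMSO wells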
Target sequence (Q9NZ20 whole entry, looked up): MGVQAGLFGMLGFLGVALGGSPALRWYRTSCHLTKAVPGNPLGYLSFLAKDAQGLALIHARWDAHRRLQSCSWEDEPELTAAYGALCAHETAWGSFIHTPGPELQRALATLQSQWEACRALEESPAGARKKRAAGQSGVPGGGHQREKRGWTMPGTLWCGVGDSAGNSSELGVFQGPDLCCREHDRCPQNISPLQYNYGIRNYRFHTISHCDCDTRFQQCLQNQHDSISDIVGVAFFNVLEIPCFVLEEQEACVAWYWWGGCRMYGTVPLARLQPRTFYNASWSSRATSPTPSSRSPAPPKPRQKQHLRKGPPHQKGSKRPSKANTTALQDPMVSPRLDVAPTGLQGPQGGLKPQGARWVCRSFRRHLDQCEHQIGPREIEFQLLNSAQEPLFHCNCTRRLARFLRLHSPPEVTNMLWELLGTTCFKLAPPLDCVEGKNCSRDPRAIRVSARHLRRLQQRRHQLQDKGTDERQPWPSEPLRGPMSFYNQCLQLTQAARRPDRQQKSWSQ
rCAG binder = binders of r(CAG) RNA repeats, primary screen, biochemical, fluorescence | hit rate 1.3% among 370,000 | r(CAG) RNA repeat, TO-PRO-1 dye displacement fluorescence | AID 651821, 2012 | inhibition, % at 3 µM;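 active = inhibition above the plate cutoff, the mean of all test compounds on that plate plus 3 SD, cut at about 35% in these data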;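 note: 0% = DMSO alone and 100% = 100 µM mitoxantrone as full dye displacement; higher means more dye released from RNA so lower well fluorescence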
PG9 Ab binder = binders of HIV-1 gp120 antibody PG9, primary screen, biochemical, TR-FRET; HIV-1 gp120 / PG9 antibody interaction; TR-FRET gp120-PG9 antibody binding; inhibition, % at 6.7 µM; hit rate 0.43% among 360,000; AID 624416, 2012; in the data active = inhibition above about 8.5%
bovine MsrA act = bovine MsrA enzyme activators, primary screen, biochemical, absorbance, HTS | activation, % at 10.6 µM | AID 602163, 2012 | purified bovine MsrA, absorbance read-out | hit rate 0.3% among 360,000; in the data active = activation above about 7.5%;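 note: 0% = vehicle and 100% = reference activator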
MsrA inhibitor = bovine MsrA enzyme inhibitors, primary screen, biochemical, absorbance, HTS | Methionine sulfoxide reductase A (Bos taurus) | purified bovine MsrA, absorbance read-out | inhibition, % at 15.5 µM | hit rate 0.75% among 360,000; in the data active = inhibition above about 4.5%;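 note: 0% = vehicle wells with enzyme and 100% = reference inhibitor wells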
rCAG bind conf = small molecules binding CAG repeat RNA – biochemical, fluorescence, confirmation; shares compounds with rCAG binder; r(CAG) RNA repeat, TO-PRO-1 dye displacement fluorescence; inhibition, % at 3 µM; hit rate 70% among 4,300; AID 652065, 2013;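 active = inhibition above a per-plate cutoff, the mean inhibition of sample wells plus 3 SD, cut at about 35% in these data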;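 note: loss of TO-PRO-1 fluorescence as compound displaces dye from 1x1 AA loop RNA; 0% = DMSO only wells and 100% = 100 µM mitoxantrone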
DNA CAG counter = displacement of TO-PRO-1 from CAG DNA duplex, counter-screen for rCAG RNA repeat binder project, biochemical, fluorescence, TO-PRO-1 dye, d(CAG) DNA oligo | hit rate 94% among 4,300 | inhibition, % at 3 µM | d(CAG) DNA oligo TO-PRO-1 dye displacement | AID 652068, 2013 | shares compounds with rCAG binder;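 active = inhibition above its plate's cutoff, the mean test-well inhibition plus 3 SD, cut at about 4.8% in these data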;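 note: 0% = DNA dye mix with DMSO and 100% = 100 µM mitoxantrone; hits displace the dye from DNA and so lower well fluorescence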
The depositor's hits bear a star; nt = no result shown. Most compounds without a hit are left out; they make up all but 3.2% or so of the library.

SMILES	sPLA2-III inh	rCAG binder	PG9 Ab binder	bovine MsrA act	MsrA inhibitor	rCAG bind conf	DNA CAG counter
COc1ccc(-c2nnc(SCC(=O)NN=C(C)c3cccc4ccccc34)n2-c2ccc(C)cc2)cc1	0	6	nt	nt	nt	nt	nt
Cc1cc2oc(=O)cc(COC(=O)c3n[nH]c4ccccc34)c2cc1C	-6	5	5	-9	0	nt	nt
CCOC(=O)Cn1cc(CN2C(C(=O)OC)CN(C3CC3)CCS2(=O)=O)nn1 (stereo not given)	11	1	nt	nt	nt	nt	nt
O=C(O)c1cc(S(=O)(=O)Nc2cc(Cl)ccc2Oc2ccccc2)ccc1O	-35	72*	0	-3	0	67*	31*
O=C(NC1CCCCN(Cc2ccc(Cl)cc2)C1=O)c1ccccn1 (stereo not given)	-4	0	nt	nt	nt	nt	nt
CCC(C)(C)C1CCc2c(sc(NC(=O)c3ccccc3C(=O)O)c2C#N)C1 (stereo not given)	-14	91*	-1	-7	-1	84*	56*
O=C(O)c1ccccc1-n1ncc2c1/C(=C/c1ccc(Cl)cc1)CC2	1	38*	-2	nt	3	34	11*
CCC(NC(=O)Cc1c(C)c2ccc(OC)c(C)c2oc1=O)C(=O)NC(Cc1ccc(Cl)cc1)C(=O)O (stereo not given)	-15	36*	1	-1	2	41*	8.8*
CN(C)C(=O)NC(NC(=S)Nc1ccccc1)C(Cl)(Cl)Cl (stereo not given)	6	4	1	-2	-1	nt	nt
Cc1cc(OCc2ccccc2)ccc1/C(O)=C1/C(=O)C(=O)N(Cc2cccnc2)C1c1ccncc1 (stereo not given)	-1	12	8	-13	2	nt	nt
O=C(NCCc1ccccc1)c1ccc2c(=O)[nH]c3c(C(=O)NCC4CCCO4)sc(=S)n3c2c1 (stereo not given)	-7	91*	-4	-2	0	93*	71*
COC(=O)C[C@H]1CC[C@H]2[C@H](COc3ccc(NS(=O)(=O)c4cccc(F)c4)cc3C(=O)N2C)O1	1	5	nt	nt	nt	nt	nt
CCc1nc2c(OCc3ccccc3)cccn2c1N(Cc1ccccc1)C(C)=O	1	-1	-3	-1	0	nt	nt
CC(=O)c1cc(-c2cc3ccccc3o2)c(=O)n2c1CCC2	0	7	nt	nt	nt	nt	nt
CCN(CC)S(=O)(=O)c1cccc(-c2n[nH]c(=S)n2/N=C/c2ccc(Br)cc2)c1	-2	78*	-2	0	3	83*	48*
O=C(O)c1ccccc1NC(=O)C(Cc1ccccc1)N1C(=O)c2ccccc2C1=O (stereo not given)	-9	42*	-1	-2	1	49*	12*
CCN(CC)c1ccc(C(=O)OCc2cc(=O)oc3cc(O)ccc23)cc1	-42	36*	3	-13	1	43*	19*
CCOc1ccc(S(=O)(=O)N2CCNC(=O)C2)cc1	13	54*	-3	-12	2	3	1
COc1ccc(OC)c(CN2C(=O)CCCC2(C)c2nnnn2C2CCCC2)c1 (stereo not given)	-7	1	nt	nt	nt	nt	nt
O=S(=O)(c1cc2ccccc2s1)n1c(CN2CCOCC2)nc2ccccc21	7	0	nt	nt	nt	nt	nt
O=C1NC(=S)S/C1=C\C=C\c1ccc([N+](=O)[O-])o1	-11	67*	-5	-8	3	70*	36*
COc1ccccc1/C=C/C=c1\sc2nc(=O)c(Cc3ccccc3)nn2c1=O	-13	40*	-1	-3	-1	50*	22*
Cc1c(C(=O)NNC(=S)Nc2ccc(S(N)(=O)=O)cc2)oc2ccccc12	7	52*	-2	2	2	32	11*

Screening results deposited in PubChem BioAssay by The Scripps Research Institute Molecular Screening Center.
